# From the supplement of paper PMC8728848
# Many of the other results were omitted from the sample, so the strongest signals are more common in it than they were.
# What was measured:
# Test in all cases: glycan array binding signal (z-score within array); higher = stronger binding
# Settings in all cases: glycan notation: IUPAC condensed, linker removed
# [1] = biological target: Fuc(a1-2)Gal(b1-3)GlcNAc(b1-2)Man(a1-3)[Fuc(a1-2)Gal(b1-3)GlcNAc(b1-2)Man(a1-6)]Man(b1-4)GlcNAc(b1-4)GlcNAc
# Procedure, shortened: (§1)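 The Consortium for Functional Glycomics database supplied 3228 glycan arrays, of which those lacking an available protein sequence were dropped. The binding signal, a within-array Z-score, was averaged across arrays of the same protein sequence and across linkers. Negative scores can be read as non-binding.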
# [2] = biological target: Fuc(a1-2)Gal(b1-3)GlcNAc(b1-2)Man(a1-3)[Fuc(a1-2)Gal(b1-3)GlcNAc(b1-2)Man(a1-6)]Man(b1-4)GlcNAc(b1-4)[Fuc(a1-6)]GlcNAc
# Procedure, shortened: as §1
# Fuc(a1-2)Gal(b1-4)GlcNAc = biological target: Fuc(a1-2)Gal(b1-4)GlcNAc
# Procedure, shortened: as §1
# [3] = biological target: Fuc(a1-2)Gal3S(b1-4)GlcNAc
# Procedure, shortened: as §1
# [4] = biological target: Fuc(a1-2)[GalNAc(a1-3)]Gal(b1-4)GlcNAc(b1-3)Gal(b1-4)GlcNAc
# Procedure, shortened: as §1
# [5] = biological target: Fuc(a1-2)[GalNAc(a1-3)]Gal(b1-4)GlcNAc(b1-6)GalNAc
# Procedure, shortened: as §1
# [6] = biological target: Fuc(a1-2)[GalNAc(a1-4)]Gal(b1-4)GlcNAc
# Procedure, shortened: as §1
# [7] = biological target: Fuc(a1-2)[GalNAc(b1-3)]Gal
# Procedure, shortened: as §1
# [8] = biological target: Gal(a1-3)Gal(b1-3)GlcNAc(b1-6)GalNAc
# Procedure, shortened: as §1
# [9] = biological target: Gal(a1-3)Gal(b1-4)GlcNAc(b1-6)GalNAc
# Procedure, shortened: as §1
# [10] = biological target: Gal(a1-4)Gal(b1-3)GlcNAc(b1-2)Man(a1-3)[Gal(a1-4)Gal(b1-3)GlcNAc(b1-2)Man(a1-6)]Man(b1-4)GlcNAc(b1-4)GlcNAc
# Procedure, shortened: as §1
# [11] = biological target: Gal(a1-4)Gal(b1-4)GlcNAc(b1-3)Gal(b1-4)Glc
# Procedure, shortened: as §1
# Gal(b1-3)GlcNAc(b1-2)Man = biological target: Gal(b1-3)GlcNAc(b1-2)Man
# Procedure, shortened: as §1
# [12] = biological target: Gal(b1-3)GlcNAc(b1-2)Man(a1-3)[GlcNAc(b1-4)][Gal(b1-3)GlcNAc(b1-2)Man(a1-6)]Man(b1-4)GlcNAc(b1-4)GlcNAc
# Procedure, shortened: as §1
# [13] = biological target: Gal(b1-3)GlcNAc(b1-6)GalNAc
# Procedure, shortened: as §1
# Gal3S(b1-4)Glc = biological target: Gal3S(b1-4)Glc
# Procedure, shortened: as §1
# [14] = biological target: GalNAc(b1-3)Gal(a1-4)Gal(b1-4)GlcNAc
# Procedure, shortened: as §1
# [15] = biological target: GalNAc(b1-3)Gal(a1-6)Gal(b1-4)Glc
# Procedure, shortened: as §1
# [16] = biological target: GlcNAc(b1-2)Man(a1-3)[GlcNAc(b1-4)][GlcNAc(b1-2)Man(a1-6)]Man(b1-4)GlcNAc(b1-4)GlcNAc
# Procedure, shortened: as §1
# [17] = biological target: GlcNAc(b1-2)[GlcNAc(b1-6)]Man(a1-6)[GlcNAc(b1-2)Man(a1-3)]Man(b1-4)GlcNAc(b1-4)GlcNAc
# Procedure, shortened: as §1
# [18] = biological target: GlcNAc(b1-3)Gal(b1-4)GlcNAc
# Procedure, shortened: as §1
# [19] = biological target: GlcNAc(b1-3)Gal(b1-4)GlcNAc(b1-3)Gal(b1-4)GlcNAc(b1-3)Gal(b1-4)GlcNAc(b1-2)Man(a1-3)[GlcNAc(b1-3)Gal(b1-4)GlcNAc(b1-3)Gal(b1-4)GlcNAc(b1-3)Gal(b1-4)GlcNAc(b1-2)Man(a1-6)]Man(b1-4)GlcNAc(b1-4)[Fuc(a1-6)]GlcNAc
# Procedure, shortened: as §1
# [20] = biological target: GlcNAc(b1-3)Gal(b1-4)GlcNAc(b1-3)Gal(b1-4)GlcNAc(b1-3)Gal(b1-4)GlcNAc(b1-3)Gal(b1-4)GlcNAc(b1-2)Man(a1-3)[GlcNAc(b1-3)Gal(b1-4)GlcNAc(b1-3)Gal(b1-4)GlcNAc(b1-3)Gal(b1-4)GlcNAc(b1-3)Gal(b1-4)GlcNAc(b1-2)Man(a1-6)]Man(b1-4)GlcNAc(b1-4)GlcNAc
# Procedure, shortened: as §1
# [21] = biological target: GlcNAc(b1-3)Gal(b1-4)GlcNAc(b1-3)Gal(b1-4)GlcNAc(b1-3)Gal(b1-4)GlcNAc(b1-3)Gal(b1-4)GlcNAc(b1-2)Man(a1-3)[GlcNAc(b1-3)Gal(b1-4)GlcNAc(b1-3)Gal(b1-4)GlcNAc(b1-3)Gal(b1-4)GlcNAc(b1-3)Gal(b1-4)GlcNAc(b1-2)Man(a1-6)]Man(b1-4)GlcNAc(b1-4)[Fuc(a1-6)]GlcNAc
# Procedure, shortened: as §1
# GlcNAc(b1-6)GalNAc = biological target: GlcNAc(b1-6)GalNAc
# Procedure, shortened: as §1
# Kdn(a2-3)Gal(b1-3)GlcNAc = biological target: Kdn(a2-3)Gal(b1-3)GlcNAc
# Procedure, shortened: as §1
# [22] = biological target: Man(a1-2)Man(a1-3)[Man(a1-2)Man(a1-6)]Man(a1-6)[Man(a1-2)Man(a1-2)Man(a1-3)]Man(b1-4)GlcNAc(b1-4)GlcNAc
# Procedure, shortened: as §1
# Neu5Ac(a2-3)Gal = biological target: Neu5Ac(a2-3)Gal
# Procedure, shortened: as §1
# [23] = biological target: Neu5Ac(a2-3)Gal(b1-3)GlcNAc(b1-6)GalNAc
# Procedure, shortened: as §1
# [24] = biological target: Neu5Ac(a2-3)Gal(b1-3)[Fuc(a1-4)]GlcNAc(b1-3)Gal(b1-3)[Fuc(a1-4)]GlcNAc
# Procedure, shortened: as §1
# [25] = biological target: Neu5Ac(a2-3)Gal(b1-3)[Neu5Ac(a2-6)]GlcNAc(b1-3)[Fuc(a1-3)[Gal(b1-4)]GlcNAc(b1-6)]Gal(b1-4)Glc
# Procedure, shortened: as §1
# Neu5Ac(a2-3)Gal(b1-4)Glc = biological target: Neu5Ac(a2-3)Gal(b1-4)Glc
# Procedure, shortened: as §1
# [26] = biological target: Neu5Ac(a2-3)Gal(b1-4)[Fuc(a1-3)]GlcNAc(b1-3)GalNAc
# Procedure, shortened: as §1
# [27] = biological target: Neu5Ac(a2-6)Gal(b1-4)GlcNAc(b1-2)Man(a1-3)[Neu5Ac(a2-6)Gal(b1-4)GlcNAc(b1-2)Man(a1-6)]Man(b1-4)GlcNAc(b1-4)GlcNAc
# Procedure, shortened: as §1
# [28] = biological target: Neu5Ac(a2-6)Gal(b1-4)GlcNAc(b1-2)Man(a1-3)[Neu5Ac(a2-6)Gal(b1-4)GlcNAc(b1-2)Man(a1-6)]Man(b1-4)GlcNAc(b1-4)[Fuc(a1-6)]GlcNAc
# Procedure, shortened: as §1
# [29] = biological target: Neu5Ac(a2-6)Gal(b1-4)GlcNAc(b1-2)Man(a1-6)[Man(a1-3)]Man(b1-4)GlcNAc(b1-4)GlcNAc
# Procedure, shortened: as §1
# [30] = biological target: Neu5Ac(a2-6)Gal(b1-4)GlcNAc(b1-6)GalNAc
# Procedure, shortened: as §1
# [31] = biological target: Neu5Ac(a2-8)Neu5Ac(a2-3)Gal(b1-3)GalNAc(b1-4)[Neu5Ac(a2-8)Neu5Ac(a2-3)]Gal(b1-4)Glc
# Procedure, shortened: as §1
# [32] = biological target: Neu5Ac(a2-8)Neu5Ac(a2-8)Neu5Ac
# Procedure, shortened: as §1
binder,measurement,setting,value
DC-ASGPR Long (Homo sapiens) (protein) MTRTYENFQYLENKVKVQGFKNGPLPLQSLLQRLRSGPCHLLLSLGLGLLLLVIICVVGFQNSKFQRDLVTLRTDFSNFTSNTVAEIQALTSQGSSLEETIASLKAEVEGFKQERQAGVSELQEHTTQKAHLGHCPHCPSVCVPVHSEMLLRVQQLVQDLKKLTCQVATLNNNASTEGTCCPVNWVEHQDSCYWFSHSGMSWAEAEKYCQLKNAHLVVINSREEQNFVQKYLGSAYTWMGLSDPEGAWKWVDGTDYATGFQNWKPGQPDDWQGHGLGGGEDCAHFHPDGGWNDDVCQRPYHWVCEAGLGQTSQESH,glycan array binding signal (z-score),[1],-1.26
same,glycan array binding signal (z-score),[2],-0.382
same,glycan array binding signal (z-score),Fuc(a1-2)Gal(b1-4)GlcNAc,-0.356
same,glycan array binding signal (z-score),[3],0.826
same,glycan array binding signal (z-score),[4],-0.618
same,glycan array binding signal (z-score),[5],5.11
same,glycan array binding signal (z-score),[6],3.67
same,glycan array binding signal (z-score),[7],5.95
same,glycan array binding signal (z-score),[8],3.07
same,glycan array binding signal (z-score),[9],3.58
same,glycan array binding signal (z-score),[10],-0.383
same,glycan array binding signal (z-score),[11],-0.788
same,glycan array binding signal (z-score),Gal(b1-3)GlcNAc(b1-2)Man,-0.186
same,glycan array binding signal (z-score),[12],-0.269
same,glycan array binding signal (z-score),[13],5.68
same,glycan array binding signal (z-score),Gal3S(b1-4)Glc,-0.075
same,glycan array binding signal (z-score),[14],3.37
same,glycan array binding signal (z-score),[15],3.13
same,glycan array binding signal (z-score),[16],-0.323
same,glycan array binding signal (z-score),[17],5.41
same,glycan array binding signal (z-score),[18],-0.433
same,glycan array binding signal (z-score),[19],0.194
same,glycan array binding signal (z-score),[20],0.068
same,glycan array binding signal (z-score),[21],1.61
same,glycan array binding signal (z-score),GlcNAc(b1-6)GalNAc,3.43
same,glycan array binding signal (z-score),Kdn(a2-3)Gal(b1-3)GlcNAc,-0.092
same,glycan array binding signal (z-score),[22],-0.746
same,glycan array binding signal (z-score),Neu5Ac(a2-3)Gal,-0.419
same,glycan array binding signal (z-score),[23],4.59
same,glycan array binding signal (z-score),[24],-0.273
same,glycan array binding signal (z-score),[25],-0.251
same,glycan array binding signal (z-score),Neu5Ac(a2-3)Gal(b1-4)Glc,-0.302
same,glycan array binding signal (z-score),[26],0.105
same,glycan array binding signal (z-score),[27],-0.115
same,glycan array binding signal (z-score),[28],-0.343
same,glycan array binding signal (z-score),[29],-0.516
same,glycan array binding signal (z-score),[30],-0.224
same,glycan array binding signal (z-score),[31],-0.349
same,glycan array binding signal (z-score),[32],-0.221
